PubChem BioAssay AID602340 (Broad Institute, 2012)
The campaign covered roughly 330,000 compounds. About 2,600 (0.79%) were called active.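 How the source made its calls: active means mean ATP rescue above about 67%, or every replicate alone reaching that limit (limit read from the data, passing the limit was not always enough); inconclusive means no clear call, values can overlap the other calls; inactive means mean under the limit and some replicate under it.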 The sample as a whole holds a higher share of actives than the screen did.

Assay: suppressors of statin myotoxicity in C2C12 myotubes, primary screen, cell-based, single point, plate reader (AID 602340);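 further: myotubes were challenged with 10 µM simvastatin during compound exposure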
Settings: C2C12 myotubes + simvastatin, ATP luminescence, 48 h; at 7.49 µM; hits give high values; scaled: DMSO 0, geranylgeraniol control 100
With O=C(C[C@@H]1C[C@@H]2c3cc(NC(=O)Nc4ccccc4F)ccc3O[C@@H]2[C@@H](CO)O1)NCCc1ccccc1 the rescue of ATP level was -4.6% (inactive).
For CCOC(=O)c1cc2sccc2n1Cc1ccc(C#N)cc1, the rescue of ATP level was 29.8% (inactive).
For COc1ccc2[nH]c(=O)c(CN(CC3CCCO3)C(=O)Nc3ccccc3)cc2c1 (configuration not stated), the rescue of ATP level was -11.6% (inactive).
With O=C(Nc1ccccc1)Oc1cccc2cccnc12 the rescue of ATP level was 101% (active).
With O=C(O)C1CC=C(Cl)CC1C(=O)NCc1ccccc1 (configuration not stated) the rescue of ATP level was -8.07% (inactive).
For CCNC(=O)[C@H]1[C@H](CO)[C@H]2Cn3c(ccc(-c4ccc(OC)cc4)c3=O)[C@H]2N1Cc1ccccc1, the rescue of ATP level was -6.11% (inactive).
For O=C(Cc1ccc(-n2c(=O)c3sccc3n(Cc3ccc(F)cc3)c2=O)cc1)NCc1ccco1, the rescue of ATP level was -0.81% (inactive).
In the case of CCCNC(=O)N(C)C[C@@H]1Oc2ncc(-c3ccccc3F)cc2C(=O)N([C@@H](C)CO)C[C@H]1C, the rescue of ATP level is reported as 15.3% (inactive).
For C[C@@H]1CCCCO[C@H](CN(C)S(C)(=O)=O)[C@@H](C)CN([C@H](C)CO)C(=O)c2cc(NS(=O)(=O)c3ccc(Cl)cc3)ccc2O1, the rescue of ATP level was -21.9% (inactive).
With C[C@H]1CN([C@@H](C)CO)C(=O)c2cccc(NC(=O)Nc3ccc(C(F)(F)F)cc3)c2O[C@H]1CN(C)C(=O)NC1CCCCC1 the rescue of ATP level was -25.5% (inactive).
For C[C@@H]1CCCCO[C@@H](CN(C)S(C)(=O)=O)[C@@H](C)CN([C@@H](C)CO)C(=O)c2cc(NS(=O)(=O)c3ccc(Cl)cc3)ccc2O1, the rescue of ATP level was 7.9% (inactive).
With Cc1ccc(NC(=O)C(=O)NCc2ccco2)c(C)c1 the rescue of ATP level was 9.27% (inactive).
With Cn1c(SCC(=O)Nc2ccc(Cl)cc2)nc(O)cc1=O the rescue of ATP level was 21.6% (inactive).
With Cc1c(C(C)(C)O)[nH]c2ccc(C#N)cc12 the rescue of ATP level was 81.3% (active).
With Cc1ccc(S(=O)(=O)Nc2ccc3c(c2)C(=O)N([C@@H](C)CO)C[C@@H](C)[C@H](CN(C)Cc2ccc(C(F)(F)F)cc2)O3)cc1 the rescue of ATP level was 9.63% (inactive).
With O=c1c2c(nc3n1CCCCC3)sc1c(O)cccc12 the rescue of ATP level was 6.49% (inactive).
For Cc1noc(C)c1NC(=O)Nc1ccc2c(c1)CC(=O)N([C@@H](C)CO)C[C@H](C)[C@H](CN(C)S(=O)(=O)c1c(C)noc1C)O2, the rescue of ATP level was -4.37% (inactive).
In the case of CNC[C@H]1Oc2ncc(C#Cc3ccccc3F)cc2C(=O)N([C@H](C)CO)C[C@H]1C, the rescue of ATP level is reported as -12.3% (inactive).
With CC=Cc1ccc2n(c1=O)C[C@@H]1[C@@H](CO)[C@H](C(=O)N3CCc4ccccc4C3)N(C(=O)C3CCC3)[C@H]21 (mixture of isomers) the rescue of ATP level was 17.5% (inactive).
With O=C(C[C@@H]1C=C[C@H](NC(=O)Nc2ccc(C(F)(F)F)cc2)[C@H](CO)O1)NCc1cccc(F)c1 the rescue of ATP level was 18.6% (inactive).
For C[C@H](NC(=O)C[C@@H]1CC[C@@H]2[C@H](COC[C@@H](O)CN2Cc2cc(F)ccc2F)O1)c1ccccc1, the rescue of ATP level was 6.87% (inactive).
With O=C(Nc1ccccc1[N+](=O)[O-])C1C(c2ccccc2)=C1c1ccccc1 the rescue of ATP level was 2.4% (inactive).
For CCS(=O)(=O)Nc1ccc2c(c1)C(=O)N(C)[C@H]1CC[C@H](CC(=O)NCc3ccccc3F)O[C@H]1CO2, the rescue of ATP level was -3.79% (inactive).
In the case of CN(C)CCCNC(=O)C[C@H]1C=C[C@@H](NC(=O)Cc2cccnc2)[C@H](CO)O1, the rescue of ATP level is reported as -16.4% (inactive).
In the case of COc1cccc(S(=O)(=O)N[C@H]2C=C[C@H](CC(=O)NC3Cc4ccccc4C3)O[C@@H]2CO)c1, the rescue of ATP level is reported as 4.32% (inactive).
In the case of CC(C)NC(=O)Nc1ccc2c(c1)C(=O)N([C@@H](C)CO)C[C@@H](C)[C@H](CN(C)Cc1ccc(C(=O)O)cc1)O2, the rescue of ATP level is reported as 6.31% (inactive).
For CCOC(=O)C1CCN(C(=O)Cn2cc(C#N)c3ccccc32)CC1, the rescue of ATP level was 99.6% (active).
In the case of O=C(C[C@@H]1C[C@H]2c3cc(NC(=O)Nc4ccccc4F)ccc3O[C@H]2[C@@H](CO)O1)NCc1ccncc1, the rescue of ATP level is reported as 2.48% (inactive).
For COc1cccc(C(=O)n2ccc(-c3cccs3)n2)c1, the rescue of ATP level was 132% (active).
With CCn1c(SCCC(C)C)nnc1-c1c[nH]c2ccccc12 the rescue of ATP level was -7.75% (inactive).
For O=C(NCc1nnnn1-c1ccc(Cl)cc1)c1ccc([N+](=O)[O-])o1, the rescue of ATP level was 89% (active).
In the case of CCc1ccc(N2CC(C(=O)NC3=NCCS3)CC2=O)cc1 (configuration not stated), the rescue of ATP level is reported as 109% (active).
With CCOC(=O)c1ccn(-c2nc(-c3ccco3)cc(C(F)(F)F)n2)n1 the rescue of ATP level was 122% (active).
For CC(C)(C)OC(=O)Nc1ccc([C@@H](NC(=O)OC(C)(C)C)C(=O)OC(C)(C)C)cc1, the rescue of ATP level was 83.1% (active).
For COCC(=O)Nc1ccc2c(c1)C(=O)N(C)[C@@H]1CC[C@H](CC(=O)NCC3CCCCC3)O[C@H]1CO2, the rescue of ATP level was 13.3% (inactive).
With Cc1ccc(S(=O)(=O)N(C)CC(=O)NC2CCCC2)cc1 the rescue of ATP level was 96.1% (active).
For CCC1(CC)NC(=O)N(CC(=O)OCC(=O)Nc2ccc(C(F)(F)F)cc2)C1=O, the rescue of ATP level was 115% (active).
For Cc1[nH]c2ccc(S(N)(=O)=O)cc2c1C, the rescue of ATP level was 6.68% (inactive).
With Cc1nn(C)c(Oc2ccccc2)c1[N+](=O)[O-] the rescue of ATP level was 72.4% (active).
With CN(C)Cc1cn(CC[C@H]2CC[C@H](NS(=O)(=O)c3ccccc3)[C@@H](CO)O2)nn1 the rescue of ATP level was -2.83% (inactive).
With CC(=NNC(=O)c1ccc2nc[nH]c2c1)c1ccc(Br)cc1 the rescue of ATP level was -6.54% (inactive).
In the case of CCCc1ccc(-c2csc(NC(=O)Cc3cccs3)n2)cc1, the rescue of ATP level is reported as 20.4% (inactive).
For CCN1C(=O)N[C@@H](c2ccccc2)C(C(=O)OC)=C1C, the rescue of ATP level was -1.21% (inactive).
In the case of O=C(C[C@@H]1CC[C@@H]2[C@H](COC[C@H](O)CN2Cc2cccc(-c3ccncc3)c2)O1)N1CCOCC1, the rescue of ATP level is reported as 7.32% (inactive).
In the case of CCNC(=O)C[C@@H]1C=C[C@@H](NC(=O)C2CCOCC2)[C@@H](CO)O1, the rescue of ATP level is reported as -1.82% (inactive).
With CCCNC(=O)C[C@H]1C[C@@H]2c3cc(NC(=O)C4CCOCC4)ccc3O[C@@H]2[C@@H](CO)O1 the rescue of ATP level was -1.71% (inactive).
For Cc1ccc(S(=O)(=O)Nc2ccc3c(c2)CC(=O)N([C@@H](C)CO)C[C@H](C)[C@H](CN(C)Cc2ccccc2)O3)cc1, the rescue of ATP level was 21.7% (inactive).
In the case of CO[C@H]1CN(C)C(=O)c2ccc(NS(C)(=O)=O)cc2OC[C@@H](C)N(Cc2ccccc2)C[C@@H]1C, the rescue of ATP level is reported as 7.75% (inactive).
With COc1ccc(OC)c2c(N)c(C#N)c(C(F)(F)C(F)(F)F)nc12 the rescue of ATP level was 89.2% (active).
In the case of CNC(=O)C[C@H]1CC[C@H]2[C@H](COc3ccc(NC(=O)c4cc(C)on4)cc3C(=O)N2C)O1, the rescue of ATP level is reported as 7.63% (inactive).
With C[C@@H]1CCCCO[C@@H](CN(C)C(=O)NC2CCCCC2)[C@H](C)CN([C@H](C)CO)C(=O)c2cc(NC(=O)Nc3cccc4ccccc34)ccc2O1 the rescue of ATP level was -71% (inactive).
For C[C@@H]1CN([C@@H](C)CO)C(=O)Cc2cc(NC(=O)CCCCCC(=O)Nc3ccccc3N)ccc2O[C@H]1CN(C)C(=O)Nc1ccc(C(F)(F)F)cc1, the rescue of ATP level was -13.1% (inactive).
For C[C@@H]1CCCCO[C@@H](CN(C)Cc2ccc(Cl)c(Cl)c2)[C@H](C)CN([C@@H](C)CO)C(=O)c2cc(NS(C)(=O)=O)ccc2O1, the rescue of ATP level was 98% (active).
For CO[C@H]1CN(C)C(=O)c2ccc(NC(=O)C3CC3)cc2OC[C@H](C)N(CCc2ccccc2)C[C@H]1C, the rescue of ATP level was 15.6% (inactive).
In the case of COc1ccc(C(=O)NC(=S)Nc2ccccc2N2CCN(S(C)(=O)=O)CC2)cc1OC, the rescue of ATP level is reported as 103% (active).
With COC(=O)C1=C(C)N(C)C(C)=C(C(=O)OC)C1c1cccc(Br)c1 the rescue of ATP level was 89.2% (active).
For NC(N)=Nc1nc(-c2ccccc2)c2cc(Cl)ccc2n1, the rescue of ATP level was -791% (inactive).
With CNC(=O)C[C@H]1CC[C@@H]2[C@H](COc3ccc(NC(=O)Nc4cccc(F)c4)cc3C(=O)N2C)O1 the rescue of ATP level was -6.73% (inactive).
For CO[C@H]1CN(C)C(=O)c2cc(NC(=O)c3ccc4c(c3)OCO4)ccc2OC[C@@H](C)N(CCC(F)(F)F)C[C@H]1C, the rescue of ATP level was 6.03% (inactive).
In the case of COC(=O)c1cnn2c(C(F)(F)F)cc(-c3ccco3)nc12, the rescue of ATP level is reported as 0.418% (inactive).
For COc1ccc(NC(=O)Nc2cccc3c2O[C@H](CN(C)C(=O)Nc2cccc4ccccc24)[C@H](C)CN([C@H](C)CO)C3=O)cc1, the rescue of ATP level was 60% (inactive).
In the case of C[C@H](CO)N1C[C@H](C)[C@H](CN(C)C(=O)c2ccccn2)Oc2ncc(-c3ccccc3F)cc2C1=O, the rescue of ATP level is reported as 16.4% (inactive).
With CCOC(=O)CSc1nc2ccc(C)cc2[nH]1 the rescue of ATP level was 11.3% (inactive).
With O=C(Nc1cccc(Cl)c1)N[C@H]1CC[C@H](CCNC(=O)C2CCOCC2)O[C@H]1CO the rescue of ATP level was -25.3% (inactive).
In the case of CC(=O)N(C)C[C@H]1Oc2cc(C#CC3CC3)ccc2S(=O)(=O)N([C@H](C)CO)C[C@@H]1C, the rescue of ATP level is reported as 9.57% (inactive).
With C[C@@H]1CN([C@H](C)CO)C(=O)c2ccccc2-c2ccccc2CO[C@@H]1CN(C)S(=O)(=O)CC(F)(F)F the rescue of ATP level was -2.03% (inactive).
For CC(=O)NC[C@H]1[C@H](c2ccccc2)[C@@H](CO)N1C(=O)Cc1cccnc1, the rescue of ATP level was 7.36% (inactive).
For COc1ccc(C2(c3ccc(OC)cc3)NC(=O)N(CC(=O)Nc3cc(C)on3)C2=O)cc1, the rescue of ATP level was -1.37% (inactive).
With C/C=C/c1ccc2c(c1)O[C@H](CN(C)C(=O)C1CCCCC1)[C@@H](C)CN([C@@H](C)CO)S2(=O)=O the rescue of ATP level was 2.75% (inactive).
With CCOc1ccc(C(=O)Nc2ccc(S(=O)(=O)Nc3cc(C)on3)cc2)cc1 the rescue of ATP level was 10.8% (inactive).
In the case of O=C(c1c(F)cccc1Cl)N1CCN(c2ccccn2)CC1, the rescue of ATP level is reported as -10.5% (inactive).
In the case of CC(=O)Nc1ccc(C(=O)CSc2nc3ccc(C)cc3[nH]2)cc1, the rescue of ATP level is reported as 107% (active).
